Laboratory results taken from PubChem BioAssay AID463173 (ICCB-Longwood Screening Facility, Harvard Medical School, 2010).
The campaign covered roughly 52,000 compounds. About 4,300 (8.3%) were called active. Rule as the data show it: active = survival mostly below about 52% (no sharp cut-off); inactive = mostly above about 56%. Many of the other results were omitted from the sample, so actives are more common in it than they were.

Tested on: DeltatarO mutant
Assay: S. aureus survival, RN4220 and DeltatarO strains – OD600, teichoic acid synthesis inhibitors, primary screen (AID 463173)
Settings: S. aureus RN4220 wild type/DeltatarO growth, OD600, 18 h, active compounds read low, screened at 18.75 µg/mL (by protocol)

Compound	survival
Cc1c(Cl)cccc1NC(=O)CN1C(=O)COc2ccc(S(=O)(=O)N3CCOCC3)cc21	88% (inactive)
CCCN(C(=O)Cc1c(C(=O)O)[nH]c2ccc(Cl)cc12)c1ccc(OCC)cc1	47% (active)
N#CC1=C(N)Oc2c(c(=O)oc3ccccc23)C1	31% (active)
CCOc1ccc(CNC(=O)CSc2nnc(C)c3c(C)n(-c4ccccc4)nc23)cc1	82% (inactive)
O=C(Nc1ccccc1)N(Cc1c[nH]c2ccccc12)C1CCCCCC1	52% (inactive)
CCOC(=O)c1c(C)[nH]c(C)c1S(=O)(=O)NCC(=O)Nc1cc(Cl)ccc1OC	-4% (active)
CCOC(=O)c1c(NC(=O)c2cc(-c3ccccc3OC)on2)sc(C)c1C	61% (inactive)
CCCOc1ccc(CNC(=O)C2CCN(c3nc4ccccc4nc3C(F)(F)F)CC2)cc1	75% (inactive)
C=CCN=C1SCC(=O)N1S(=O)(=O)c1ccc(C)cc1	60% (active)
COCCCNS(=O)(=O)c1cc(-c2onc(C)c2C)ccc1OC	115% (inactive)
Cc1ccc(-c2nn(CO)c(=S)o2)cc1	48% (active)
O=C(Cn1c(=O)c(CNc2ccccc2)cc2cc3c(cc21)OCCO3)Nc1ccccc1Cl	131% (inactive)
CCOc1ccc(-c2cccc(NS(=O)(=O)c3ccc(Cl)s3)c2)nn1	92% (inactive)
CCOc1ccc(NC(=O)c2cc3c(C)nn(-c4ccccc4)c3s2)cc1	75% (inactive)
CC(Oc1ccccc1F)C(=O)NCC1(N2CCOCC2)CCCCC1 (centres undefined)	61% (inactive)
COC(=O)CN(c1ccccc1Cl)S(C)(=O)=O	52% (inactive)
CCOc1ccc(-n2c(-c3ccc(C)cc3)nc3c(cnn3-c3ccccc3)c2=O)cc1	42% (active)
CCOC(=O)c1c(C)oc2nc(C)nc(Nc3ccc(CC)cc3)c12	115% (inactive)
Cc1cccc(NC(=O)Cn2nc(C)c3nn(-c4ccc(Cl)cc4)c(C)c3c2=O)c1C	94% (inactive)
CC(C)c1ccc2oc(-c3ccc(NC(=O)c4cccc(Br)c4)cc3)nc2c1	44% (active)
COc1cccc(Nc2nc3ccc(C)cc3nc2-n2nc(C)cc2C)c1	88% (inactive)
CC(C)Oc1ccc(CNC(=O)c2ccc(NC(=O)N3CCSc4ncccc43)cc2)cc1	6% (active)
CCOc1ccccc1NC(=O)c1c(NC(=O)Cc2ccccc2)sc2c1CCCC2	81% (inactive)
CN(c1ccc(Cl)cc1)S(=O)(=O)c1nnc(NC(=O)c2ccco2)s1	62% (inactive)

Compound	survival
CCN1CCN(CCCNC(=O)c2cnn(-c3ccc(OC)cc3)c2C2CCN(C(=O)OC(C)(C)C)CC2)CC1	95% (inactive)
O=C(c1noc2c1CCCCC2)N1CCN(c2cccc(C(F)(F)F)c2)CC1	0% (active)
COc1ccc(C(=O)NCC(c2cccnc2)N2CCN(c3ccccc3OC)CC2)cc1 (centres undefined)	77% (inactive)
CCCCCn1c(CNC(=O)c2ccc(F)cc2)nc2ccccc21	68% (inactive)
COc1ccc(S(=O)(=O)N(CCc2ccccc2)CC(=O)Nc2cc(Cl)ccc2C)cc1	58% (inactive)
CSc1nc2sc3c(c2c(=O)n1-c1ccc(C)cc1)CCCC3	39% (active)
CCC(Cn1nnc2ccccc2c1=O)NC(=O)Nc1cccc(C)c1C (centres undefined)	55% (inactive)
COc1ccc(NC(=O)Cn2cc(C#N)c3ccccc32)cc1	67% (inactive)
Cc1cc2c(C)nc3ccc(C(=O)O)cc3c2o1	71% (inactive)
Cc1ccc(NC(=O)c2c(C(=O)Nc3ccccc3)sc3nc(C)cc(=O)n23)cc1	59% (inactive)
Cc1nc2ccn(Cc3cccs3)c(=O)c2cc1C(=O)N1CCN(c2ccc(F)cc2)CC1	131% (inactive)
Cc1ccc(CSc2nc3ccc(NC(=O)COc4ccccc4)cc3s2)cc1	87% (inactive)
NS(=O)(=O)c1ccc(CCNc2ncnc3c2cnn3-c2cccc(Cl)c2)cc1	93% (inactive)
CC(=O)Nc1ccc(I)cc1C(=O)O	95% (inactive)
COc1cccc(CNC(=O)CSc2ccc(-c3sc(-c4ccccc4)nc3C)nn2)c1	26% (inactive)
CC(C)CNC(=O)c1cccc(Cl)c1	82% (inactive)
COc1ccccc1C(=O)n1nc(-c2ccccc2)nc1NCc1ccc(Cl)cc1	56% (inactive)
O=C(NCc1cccc(Cl)c1)c1ccc(NC(=O)N2CCSc3ccccc32)cc1	57% (inactive)
CCOC(=O)C1CCN(C(=O)c2ccc3c(c2)sc2nc(-c4ccc(OC)cc4)cn23)CC1	78% (inactive)
Cc1ccc(NC(=O)/C(C#N)=C/c2ccc(-c3ccc(Cl)c(C(=O)O)c3)o2)cc1C	70% (inactive)
CCCn1c(=O)c2sccc2n2c(CCCC(=O)NC3CCCCC3)nnc12	80% (inactive)
COc1cc(NC(=O)C2CCN(S(=O)(=O)c3c(C)noc3/C=C/c3c(C)cc(C)cc3C)CC2)cc(OC)c1	78% (inactive)
Nc1nn(-c2ccccc2)nc1C(=O)OCc1c(F)cccc1Cl	28% (active)
Cc1ccc(S(=O)(=O)c2cn(CC(=O)Nc3ccc4c(c3)OCO4)c3ccccc3c2=O)cc1C	112% (inactive)

Compound	survival
COc1ccc(-c2nnn(CC(=O)N(Cc3ccccc3)C(C)C(=O)NC3CCCC3)n2)cc1OC (centres undefined)	84% (inactive)
Cc1ccc(C(C)C)c(OCCSc2nc3ccccc3n2CC(O)CO)c1 (centres undefined)	48% (inactive)
O=C(Cn1nnc(-c2ccccc2NC(=O)c2cnccn2)n1)Nc1ccc2c(c1)OCCO2	105% (inactive)
O=C(c1cccc(F)c1)N1CCN(C(=O)c2cccc3ccccc23)CC1	92% (inactive)
Cc1ccc(NC(=O)CCC(=O)N2Cc3ccccc3Oc3ncccc32)c(C)c1	99% (inactive)
O=C(CSc1nc(-c2ccc(F)cc2)cc(C(F)(F)F)n1)NCc1ccccc1	62% (inactive)
COc1ccc2c(c1)c1c(c(=O)n(CCc3ccccc3)c(=O)n1Cc1cccc(C)c1)n2C	70% (inactive)
Cc1ccc(NC(=O)c2cc(C)nc3c2c(C)nn3-c2cccc(Cl)c2C)c(C)c1	-5% (active)
CCOC(=O)N1CCc2c(sc3c2c(=O)n(Cc2ccccc2)c(=O)n3CC(=O)Nc2cccc(CC)c2)C1	71% (inactive)
CCN(CC)c1ccc(NC(=O)CN2C(=O)c3cccnc3Oc3ccccc32)c(C)c1	116% (inactive)
O=C(Nc1sc2c(c1C(=O)NCC1CCCO1)CCC2)c1cc(=O)c2cc(Cl)ccc2o1 (centres undefined)	43% (active)
CCCCOc1cccc(C(=O)Nc2sc3c(c2C(=O)OCC)CCCC3)c1	53% (inactive)
CCOC(=O)c1c(-c2ccccc2)csc1NC(=O)c1nc(SCC)ncc1Cl	87% (inactive)
CC(C)c1noc(-c2ccccc2OCC(=O)Nc2cccc([N+](=O)[O-])c2)n1	62% (inactive)
OCc1cnc(SCc2ccc(F)cc2)n1Cc1ccc(F)cc1	88% (inactive)
Cc1onc(-c2c(F)cccc2Cl)c1C(=O)Nc1ccc(OC(C)C)cc1	62% (inactive)
CN(C)c1ccc(NC(=O)CN2C(=O)c3ccccc3Sc3ccc(C(=O)N4CCCC4)cc32)cc1	-2% (active)
COCc1nc2ccccc2n1Cc1cccc(C)c1	79% (inactive)
CCOC(=O)c1ccccc1NC(=O)Cn1c(=O)n(Cc2nc(-c3ccccc3)no2)c(=O)c2ccccc21	72% (inactive)
COc1ccc(NC(=O)c2oc3ccc(S(=O)(=O)N4CCC5(CC4)OCCO5)cc3c2C)cc1Cl	80% (inactive)
COC(=O)c1ccccc1NC(=O)c1ccc(COc2cc(C)cc(C)c2)o1	40% (inactive)
CCNC(=S)N1CCC(C(=O)c2ccc3c(c2)OCCO3)CC1	58% (active)
O=S(=O)(Nc1c(F)cccc1F)c1ccc2c(c1)OCCO2	63% (inactive)
COc1ccc(CNC(=O)CCCc2nnc3n(CCC(C)C)c(=O)c4sccc4n23)cc1	93% (inactive)

Compound	survival
Cc1ccc(CNC(=O)CSc2ncc(S(=O)(=O)c3ccc(C)c(Cl)c3)c(=O)[nH]2)cc1	77% (inactive)
Cc1cccc(Cc2c(C)nc3nc(SCc4cccc(F)c4)nn3c2C)c1	78% (inactive)
COc1ccc(Cn2c(CO)cnc2SCC(=O)NCc2ccco2)cc1	-5% (active)
O=C1CCCN1c1ccc(S(=O)(=O)N2CCCCC2)cc1	93% (inactive)
Cc1c(C(=O)Nc2cccc(F)c2)sc2nc(-c3cc4ccccc4oc3=O)[nH]c(=O)c12	37% (active)
Cc1cc(C)cc(NC(=O)N2CCN(c3cc(-c4noc(C)n4)ccc3C)CC2)c1	87% (inactive)
CCOC(=O)c1[nH]c2ccccc2c1NC(=O)c1ccc(Br)cc1	95% (inactive)
COc1ccc(C(=O)N2CC(C)CC(C)C2)cc1 (centres undefined)	98% (inactive)
COc1ccc(OCC(=O)OCc2cc(=O)n3nc(-c4cccs4)sc3n2)cc1	94% (inactive)
COc1ccc(CN2C3CCCC2CC(NC(=O)NC2CCCCC2)C3)cc1 (centres undefined)	85% (inactive)
Cc1ccc(-n2ncc3c(NCc4ccccc4)ncnc32)cc1C	70% (inactive)
COc1ccc2[nH]c(=O)c(CN(C(=O)Nc3ccccc3)C3CCCC3)cc2c1	78% (inactive)
COc1cccc(Cc2nc3ccccc3nc2SCC(=O)NCCc2ccccc2)c1	87% (inactive)
CCSc1nnc2c(n1)OC(c1ccc(OC)cc1OC)N(C(C)=O)c1ccccc1-2 (centres undefined)	58% (active)
O=C(c1ccccc1)N1CCCC(c2nc3c(nnn3Cc3ccc(F)cc3F)c(=O)[nH]2)C1 (centres undefined)	101% (inactive)
COc1ccc(NC(=O)C2=C(C)Nc3ncnn3C2c2cccn2C)cc1 (centres undefined)	89% (inactive)
CC(C)C(=O)Nc1cccc(C(=O)Nc2nnc(C(F)(F)F)s2)c1	58% (inactive)
Cn1c(=O)cc(SCC(=O)NCc2ccc(F)cc2)c2cc(Cl)ccc21	88% (inactive)
CCOc1ccc(-n2ccnc2SCC(=O)Nc2ccc3c(c2)OCO3)cc1	81% (inactive)
CCc1nn(CC(=O)NCc2ccccc2Cl)c(=O)c2cc3ccccc3n12	62% (inactive)
CCS(=O)(=O)c1ncc(N(Cc2ccccc2)Cc2ccco2)c(C(=O)Nc2ccccc2C)n1	45% (active)
COC(=O)c1ccc(C(=O)OC)c(NC(=O)c2cnn3c(C(F)F)cc(-c4ccc(C)cc4)nc23)c1	60% (inactive)
